Experimental data: publication PMC7862700, “An all-to-all approach to the identification of sequence-specific readers for epigenetic DNA modifications on cytosine”

Columns and labels:
Assay in all cases: DAPPL (digital affinity profiling via proximity ligation, sequencing); 10 mM Tris-HCl pH 7.5, 50 mM NaCl, 1 mM DTT, 4% glycerol, room temperature, 30 min; GST-TFs on glutathione beads, 16-mer random dsDNA library, 0.1% formaldehyde crosslink after washing; high values mean tight binding
[1] = biological target: T1, FLI1 (Homo sapiens, UniProt Q01543 1-452); settings: protein: recombinant; tags: N-terminal GST; dsDNA, one strand shown
T1 sequence: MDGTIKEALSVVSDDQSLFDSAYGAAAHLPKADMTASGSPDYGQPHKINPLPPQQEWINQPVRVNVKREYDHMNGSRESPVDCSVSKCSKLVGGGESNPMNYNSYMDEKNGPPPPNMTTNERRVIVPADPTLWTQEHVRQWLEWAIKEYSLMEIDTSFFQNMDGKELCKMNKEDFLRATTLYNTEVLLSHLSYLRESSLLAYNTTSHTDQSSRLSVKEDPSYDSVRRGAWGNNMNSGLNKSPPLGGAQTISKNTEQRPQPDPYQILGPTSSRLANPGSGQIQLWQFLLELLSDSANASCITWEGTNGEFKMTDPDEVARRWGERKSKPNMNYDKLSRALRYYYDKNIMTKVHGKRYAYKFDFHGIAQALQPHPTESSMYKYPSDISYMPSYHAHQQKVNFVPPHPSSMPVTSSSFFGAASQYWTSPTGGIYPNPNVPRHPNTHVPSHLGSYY
In short: (§1)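 Pools of DNA-barcoded human transcription factors, expressed in yeast as GST fusions on glutathione beads and combined with a tag-only sample, were incubated with 200 nmole of a 16-mer random double-stranded DNA library. Incubation took 30 min at room temperature in Tris/NaCl/DTT/glycerol buffer and was followed by washing, 0.1% formaldehyde crosslinking, proximity ligation (BsaI/T4 ligase, 1 h, 37 °C), PCR amplification and sequencing on an Illumina NextSeq500. Binding signal is the ratio of a hexamer's read frequency for a factor to its frequency for the tag-only sample.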

[2] = biological target: T2, ELK1 (Homo sapiens, UniProt P19419 1-428); settings: protein: recombinant; tags: N-terminal GST; dsDNA, one strand shown
T2 sequence: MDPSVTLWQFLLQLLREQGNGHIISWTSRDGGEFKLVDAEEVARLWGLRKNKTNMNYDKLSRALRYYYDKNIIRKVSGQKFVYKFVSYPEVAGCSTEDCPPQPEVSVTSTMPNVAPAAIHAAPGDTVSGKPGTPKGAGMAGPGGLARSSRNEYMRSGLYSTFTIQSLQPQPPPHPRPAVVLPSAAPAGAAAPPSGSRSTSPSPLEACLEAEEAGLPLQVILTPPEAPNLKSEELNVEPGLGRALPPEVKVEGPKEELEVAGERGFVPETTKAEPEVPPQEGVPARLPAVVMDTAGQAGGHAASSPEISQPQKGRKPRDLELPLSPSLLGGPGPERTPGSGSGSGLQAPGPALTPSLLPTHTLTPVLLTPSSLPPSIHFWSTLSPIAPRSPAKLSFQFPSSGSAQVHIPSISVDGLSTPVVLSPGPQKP
In short: as §1

[3] = biological target: T3, GABPA (Homo sapiens, UniProt Q06546 1-454); settings: protein: recombinant; tags: N-terminal GST; dsDNA, one strand shown
T3 sequence: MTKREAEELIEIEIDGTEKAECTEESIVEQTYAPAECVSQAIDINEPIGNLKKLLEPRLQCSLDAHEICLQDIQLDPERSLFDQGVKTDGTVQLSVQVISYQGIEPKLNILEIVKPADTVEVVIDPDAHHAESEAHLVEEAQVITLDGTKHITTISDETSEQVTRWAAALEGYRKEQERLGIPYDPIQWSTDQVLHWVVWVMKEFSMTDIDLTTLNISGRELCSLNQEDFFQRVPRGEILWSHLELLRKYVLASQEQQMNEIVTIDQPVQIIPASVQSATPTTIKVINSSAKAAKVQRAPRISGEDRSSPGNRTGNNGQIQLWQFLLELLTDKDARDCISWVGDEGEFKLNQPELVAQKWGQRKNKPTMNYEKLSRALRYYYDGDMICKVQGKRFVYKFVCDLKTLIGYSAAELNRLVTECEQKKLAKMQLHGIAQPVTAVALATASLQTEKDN
In short: as §1

[4] = biological target: T4, ERG (Homo sapiens, UniProt P11308 1-479); settings: protein: recombinant; tags: N-terminal GST; dsDNA, one strand shown
T4 sequence: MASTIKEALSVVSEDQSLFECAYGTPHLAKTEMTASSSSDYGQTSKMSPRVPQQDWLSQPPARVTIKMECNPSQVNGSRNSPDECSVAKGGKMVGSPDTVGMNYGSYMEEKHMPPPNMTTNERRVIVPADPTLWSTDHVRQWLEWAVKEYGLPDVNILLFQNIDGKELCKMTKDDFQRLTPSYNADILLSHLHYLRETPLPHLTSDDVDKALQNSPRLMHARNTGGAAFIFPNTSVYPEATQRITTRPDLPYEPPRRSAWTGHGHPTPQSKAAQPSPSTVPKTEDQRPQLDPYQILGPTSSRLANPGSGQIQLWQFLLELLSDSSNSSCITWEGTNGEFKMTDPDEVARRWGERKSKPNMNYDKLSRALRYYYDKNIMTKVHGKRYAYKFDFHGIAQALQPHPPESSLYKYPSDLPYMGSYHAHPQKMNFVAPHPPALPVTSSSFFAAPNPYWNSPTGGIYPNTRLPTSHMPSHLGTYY
In short: as §1

[5] = biological target: ELF1 (Homo sapiens, UniProt P32519 1-619); settings: protein: recombinant; tags: N-terminal GST; dsDNA, one strand shown
In short: as §1

[6] = biological target: T5, EHF (Homo sapiens, UniProt Q9NZC4 1-300); settings: protein: recombinant; tags: N-terminal GST; dsDNA, one strand shown
T5 sequence: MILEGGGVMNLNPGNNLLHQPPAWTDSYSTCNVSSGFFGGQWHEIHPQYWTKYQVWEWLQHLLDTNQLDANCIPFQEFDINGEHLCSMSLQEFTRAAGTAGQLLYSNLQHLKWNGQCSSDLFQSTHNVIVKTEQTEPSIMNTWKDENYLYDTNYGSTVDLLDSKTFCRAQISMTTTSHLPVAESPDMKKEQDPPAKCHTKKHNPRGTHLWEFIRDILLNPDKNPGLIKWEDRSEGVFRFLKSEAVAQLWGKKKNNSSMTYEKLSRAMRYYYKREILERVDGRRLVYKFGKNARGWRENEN
In short: as §1

[7] = biological target: SPI1 (Homo sapiens, UniProt P17947 1-270); settings: protein: recombinant; tags: N-terminal GST; dsDNA, one strand shown
In short: as §1

[8] = biological target: SPIB (Homo sapiens, UniProt Q01892 1-262); settings: protein: recombinant; tags: N-terminal GST; dsDNA, one strand shown
In short: as §1

[9] = biological target: T6, ELK3 (Homo sapiens, UniProt P41970 1-407); settings: protein: recombinant; tags: N-terminal GST; dsDNA, one strand shown
T6 sequence: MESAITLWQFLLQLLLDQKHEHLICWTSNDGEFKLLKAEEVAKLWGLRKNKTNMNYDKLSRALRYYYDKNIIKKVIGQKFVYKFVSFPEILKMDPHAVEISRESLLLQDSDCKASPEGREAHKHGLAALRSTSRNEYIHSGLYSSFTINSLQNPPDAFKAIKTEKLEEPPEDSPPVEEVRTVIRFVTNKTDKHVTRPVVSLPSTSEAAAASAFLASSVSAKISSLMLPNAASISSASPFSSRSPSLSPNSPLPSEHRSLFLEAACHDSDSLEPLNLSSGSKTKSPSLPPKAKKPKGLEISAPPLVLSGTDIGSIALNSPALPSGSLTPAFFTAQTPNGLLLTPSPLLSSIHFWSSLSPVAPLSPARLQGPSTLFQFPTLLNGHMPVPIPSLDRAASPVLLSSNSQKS
In short: as §1

[10] = biological target: T7, FEV (Homo sapiens, UniProt Q99581 1-238); settings: protein: recombinant; tags: N-terminal GST; dsDNA, one strand shown
T7 sequence: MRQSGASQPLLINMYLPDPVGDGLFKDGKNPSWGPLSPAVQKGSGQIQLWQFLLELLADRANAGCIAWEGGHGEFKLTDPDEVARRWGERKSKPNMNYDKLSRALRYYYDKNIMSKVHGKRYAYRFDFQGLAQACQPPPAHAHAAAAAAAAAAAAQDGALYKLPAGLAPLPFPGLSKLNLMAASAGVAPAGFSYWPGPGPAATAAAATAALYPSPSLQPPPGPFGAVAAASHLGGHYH
In short: as §1

[11] = biological target: ETV5 (Homo sapiens, UniProt P41161 1-510); settings: protein: recombinant; tags: N-terminal GST; dsDNA, one strand shown
In short: as §1

[12] = biological target: HSF1 (Homo sapiens, UniProt Q00613 1-529); settings: protein: recombinant; tags: N-terminal GST; chain copies: 3; dsDNA, one strand shown
In short: as §1

[13] = biological target: T8, SPIC (Homo sapiens, UniProt Q8N5J4 1-248); settings: protein: recombinant; tags: N-terminal GST; dsDNA, one strand shown
T8 sequence: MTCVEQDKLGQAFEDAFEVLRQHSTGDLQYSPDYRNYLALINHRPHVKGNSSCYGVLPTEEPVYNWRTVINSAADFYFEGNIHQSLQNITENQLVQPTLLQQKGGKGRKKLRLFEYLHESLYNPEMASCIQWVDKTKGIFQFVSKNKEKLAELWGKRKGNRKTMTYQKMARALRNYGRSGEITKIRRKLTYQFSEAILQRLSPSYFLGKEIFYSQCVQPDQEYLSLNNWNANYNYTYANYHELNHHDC
In short: as §1

[14] = biological target: ELF4 (Homo sapiens, UniProt Q99607 1-663); settings: protein: recombinant; tags: N-terminal GST; dsDNA, one strand shown
In short: as §1

[15] = biological target: T9, ELK4 (Homo sapiens, UniProt P28324-2 1-405); settings: protein: recombinant; tags: N-terminal GST; dsDNA, one strand shown
T9 sequence: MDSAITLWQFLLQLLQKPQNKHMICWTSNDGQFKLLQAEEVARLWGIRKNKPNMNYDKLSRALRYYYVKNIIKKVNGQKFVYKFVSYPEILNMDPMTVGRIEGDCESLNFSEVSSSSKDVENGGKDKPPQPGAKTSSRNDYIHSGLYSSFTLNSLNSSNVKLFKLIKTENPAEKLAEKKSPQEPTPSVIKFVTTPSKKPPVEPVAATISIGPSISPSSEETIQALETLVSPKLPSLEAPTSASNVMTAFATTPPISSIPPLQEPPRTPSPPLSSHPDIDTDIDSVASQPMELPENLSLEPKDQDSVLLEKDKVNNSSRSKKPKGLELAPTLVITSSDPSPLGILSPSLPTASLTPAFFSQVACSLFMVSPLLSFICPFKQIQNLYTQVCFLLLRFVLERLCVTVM
In short: as §1

[16] = biological target: T10, ETV2 (Homo sapiens, UniProt O00321 1-342); settings: protein: recombinant; tags: N-terminal GST; dsDNA, one strand shown
T10 sequence: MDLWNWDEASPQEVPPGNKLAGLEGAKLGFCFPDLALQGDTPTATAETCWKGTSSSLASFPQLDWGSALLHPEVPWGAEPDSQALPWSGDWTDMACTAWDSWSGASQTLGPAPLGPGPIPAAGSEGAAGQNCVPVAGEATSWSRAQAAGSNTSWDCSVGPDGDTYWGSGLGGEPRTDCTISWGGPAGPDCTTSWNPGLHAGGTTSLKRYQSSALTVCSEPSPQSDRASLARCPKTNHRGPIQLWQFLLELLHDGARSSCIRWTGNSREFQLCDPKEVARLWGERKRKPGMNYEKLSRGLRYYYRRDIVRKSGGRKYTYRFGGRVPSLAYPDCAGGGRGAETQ
In short: as §1

[17] = biological target: T11, ELF3 (Homo sapiens, UniProt P78545 1-371); settings: protein: recombinant; tags: N-terminal GST; dsDNA, one strand shown
T11 sequence: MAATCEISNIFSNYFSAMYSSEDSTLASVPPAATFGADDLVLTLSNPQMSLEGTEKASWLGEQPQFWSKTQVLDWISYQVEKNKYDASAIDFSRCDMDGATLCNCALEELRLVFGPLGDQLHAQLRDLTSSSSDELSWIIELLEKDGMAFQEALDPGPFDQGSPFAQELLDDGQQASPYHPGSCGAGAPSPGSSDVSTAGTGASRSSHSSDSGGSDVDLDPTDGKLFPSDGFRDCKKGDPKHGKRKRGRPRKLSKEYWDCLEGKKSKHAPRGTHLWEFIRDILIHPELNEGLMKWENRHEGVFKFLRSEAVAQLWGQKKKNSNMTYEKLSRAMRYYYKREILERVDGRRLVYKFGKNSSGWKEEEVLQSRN
In short: as §1

[18] = biological target: CRX (Homo sapiens, UniProt O43186 1-299); settings: protein: recombinant; tags: N-terminal GST; dsDNA, one strand shown
In short: as §1

[19] = biological target: ETV1 (Homo sapiens, UniProt P50549 1-477); settings: protein: recombinant; tags: N-terminal GST; dsDNA, one strand shown
In short: as §1

Chain of ETV5 (P41161 whole entry): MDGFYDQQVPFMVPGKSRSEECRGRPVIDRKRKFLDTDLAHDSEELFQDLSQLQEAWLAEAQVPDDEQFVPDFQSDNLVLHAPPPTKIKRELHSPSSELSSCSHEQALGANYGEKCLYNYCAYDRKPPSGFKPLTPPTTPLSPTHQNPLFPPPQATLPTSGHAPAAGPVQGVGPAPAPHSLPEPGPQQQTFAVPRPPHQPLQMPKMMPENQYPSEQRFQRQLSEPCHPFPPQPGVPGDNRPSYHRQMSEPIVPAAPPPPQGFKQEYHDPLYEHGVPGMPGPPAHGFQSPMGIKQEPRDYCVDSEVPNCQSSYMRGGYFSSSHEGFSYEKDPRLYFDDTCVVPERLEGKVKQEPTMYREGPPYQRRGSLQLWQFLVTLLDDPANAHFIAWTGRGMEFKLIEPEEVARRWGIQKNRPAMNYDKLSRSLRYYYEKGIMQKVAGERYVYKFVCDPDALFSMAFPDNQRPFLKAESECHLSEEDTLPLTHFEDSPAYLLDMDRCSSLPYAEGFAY
Chain of SPIB (Q01892 whole entry): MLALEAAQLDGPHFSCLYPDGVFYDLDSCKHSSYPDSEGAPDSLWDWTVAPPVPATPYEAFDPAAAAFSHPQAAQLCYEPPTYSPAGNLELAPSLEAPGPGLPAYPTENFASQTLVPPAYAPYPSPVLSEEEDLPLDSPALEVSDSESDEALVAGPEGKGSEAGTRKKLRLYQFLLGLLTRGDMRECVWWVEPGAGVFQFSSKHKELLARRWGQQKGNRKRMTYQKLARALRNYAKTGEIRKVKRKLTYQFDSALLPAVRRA
Chain of HSF1 (Q00613 whole entry): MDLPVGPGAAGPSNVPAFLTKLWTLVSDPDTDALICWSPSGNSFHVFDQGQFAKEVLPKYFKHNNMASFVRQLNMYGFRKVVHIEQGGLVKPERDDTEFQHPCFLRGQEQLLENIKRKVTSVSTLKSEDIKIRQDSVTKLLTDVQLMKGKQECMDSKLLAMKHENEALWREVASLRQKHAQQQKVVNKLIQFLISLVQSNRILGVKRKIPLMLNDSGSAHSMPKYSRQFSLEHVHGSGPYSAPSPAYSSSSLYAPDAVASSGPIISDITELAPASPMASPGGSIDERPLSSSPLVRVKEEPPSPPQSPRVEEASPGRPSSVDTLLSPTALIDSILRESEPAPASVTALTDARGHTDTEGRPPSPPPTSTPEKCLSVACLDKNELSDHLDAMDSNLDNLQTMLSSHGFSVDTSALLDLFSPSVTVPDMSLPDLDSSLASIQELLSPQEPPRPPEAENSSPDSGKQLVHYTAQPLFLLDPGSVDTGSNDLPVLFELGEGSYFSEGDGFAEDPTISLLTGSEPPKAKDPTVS
Chain of ELF1 (P32519 whole entry): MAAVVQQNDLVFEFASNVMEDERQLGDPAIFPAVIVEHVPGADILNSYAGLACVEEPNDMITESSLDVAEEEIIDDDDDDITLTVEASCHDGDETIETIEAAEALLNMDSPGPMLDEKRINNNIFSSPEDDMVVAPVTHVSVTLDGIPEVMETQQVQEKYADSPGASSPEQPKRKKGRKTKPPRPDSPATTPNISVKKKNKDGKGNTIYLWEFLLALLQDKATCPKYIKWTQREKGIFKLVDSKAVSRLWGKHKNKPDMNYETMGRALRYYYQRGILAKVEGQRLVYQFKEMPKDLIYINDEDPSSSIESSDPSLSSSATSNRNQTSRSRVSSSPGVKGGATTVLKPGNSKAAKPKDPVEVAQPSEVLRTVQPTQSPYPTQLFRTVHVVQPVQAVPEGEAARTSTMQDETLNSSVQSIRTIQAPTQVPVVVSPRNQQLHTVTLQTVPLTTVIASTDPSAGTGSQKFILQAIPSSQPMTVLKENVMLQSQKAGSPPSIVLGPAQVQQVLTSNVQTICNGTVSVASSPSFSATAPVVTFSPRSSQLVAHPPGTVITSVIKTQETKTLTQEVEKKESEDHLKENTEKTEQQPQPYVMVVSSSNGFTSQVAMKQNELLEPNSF
Chain of ETV1 (P50549 whole entry): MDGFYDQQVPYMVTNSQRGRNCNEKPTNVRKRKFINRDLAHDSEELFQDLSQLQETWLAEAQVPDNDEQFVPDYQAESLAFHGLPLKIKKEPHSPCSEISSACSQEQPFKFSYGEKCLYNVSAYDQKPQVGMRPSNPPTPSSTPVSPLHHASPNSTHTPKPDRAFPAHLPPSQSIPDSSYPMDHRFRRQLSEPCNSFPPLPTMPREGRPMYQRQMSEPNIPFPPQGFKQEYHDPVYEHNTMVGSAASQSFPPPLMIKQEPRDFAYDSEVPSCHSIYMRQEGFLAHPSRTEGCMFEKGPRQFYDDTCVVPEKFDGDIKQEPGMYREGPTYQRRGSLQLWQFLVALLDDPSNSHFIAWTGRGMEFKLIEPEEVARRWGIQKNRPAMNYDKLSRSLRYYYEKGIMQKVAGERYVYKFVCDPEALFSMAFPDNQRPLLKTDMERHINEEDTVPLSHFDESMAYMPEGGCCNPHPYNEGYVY
Chain of CRX (O43186 whole entry): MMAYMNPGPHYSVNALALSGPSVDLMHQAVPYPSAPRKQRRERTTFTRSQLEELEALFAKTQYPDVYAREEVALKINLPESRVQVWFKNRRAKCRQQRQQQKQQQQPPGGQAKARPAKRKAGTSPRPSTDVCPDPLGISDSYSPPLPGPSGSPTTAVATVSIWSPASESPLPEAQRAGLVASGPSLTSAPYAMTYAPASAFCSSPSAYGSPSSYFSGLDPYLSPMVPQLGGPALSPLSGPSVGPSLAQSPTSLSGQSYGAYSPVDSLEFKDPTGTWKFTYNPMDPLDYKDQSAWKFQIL
Chain of ELF4 (Q99607 whole entry): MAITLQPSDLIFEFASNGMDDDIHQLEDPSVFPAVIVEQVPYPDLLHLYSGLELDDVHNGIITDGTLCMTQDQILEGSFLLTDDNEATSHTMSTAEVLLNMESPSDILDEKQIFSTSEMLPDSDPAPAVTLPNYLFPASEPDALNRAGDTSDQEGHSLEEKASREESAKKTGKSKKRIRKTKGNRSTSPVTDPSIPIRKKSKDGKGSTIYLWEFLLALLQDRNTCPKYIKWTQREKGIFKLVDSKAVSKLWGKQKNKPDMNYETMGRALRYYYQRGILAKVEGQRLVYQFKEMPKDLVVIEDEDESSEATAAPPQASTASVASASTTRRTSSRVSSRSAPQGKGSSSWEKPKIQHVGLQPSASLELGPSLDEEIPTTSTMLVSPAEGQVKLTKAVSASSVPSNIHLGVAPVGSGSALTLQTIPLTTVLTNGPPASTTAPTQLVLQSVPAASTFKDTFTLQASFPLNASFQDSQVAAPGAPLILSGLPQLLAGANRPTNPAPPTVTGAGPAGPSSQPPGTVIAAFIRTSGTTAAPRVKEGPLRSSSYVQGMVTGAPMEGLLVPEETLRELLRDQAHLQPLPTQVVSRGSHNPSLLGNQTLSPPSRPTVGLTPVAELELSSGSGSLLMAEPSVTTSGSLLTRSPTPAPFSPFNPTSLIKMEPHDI

In the case of AAGCTT, the binding signal [1] is reported as 1.31 fold enrichment (6-mer frequency, TF over GST control), the binding signal [2] is reported as 1.33 fold enrichment (6-mer frequency, TF over GST control) and the binding signal [3] is reported as 1.22 fold enrichment (6-mer frequency, TF over GST control). For the same sequence, the binding signal [4] was 1.33 fold enrichment (6-mer frequency, TF over GST control), the binding signal [5] was 1.2 fold enrichment (6-mer frequency, TF over GST control) and the binding signal [6] was 1.26 fold enrichment (6-mer frequency, TF over GST control). The binding signal [7] was 1.23 fold enrichment (6-mer frequency, TF over GST control), the binding signal [8] was 1.32 fold enrichment (6-mer frequency, TF over GST control) and the binding signal [9] was 1.31 fold enrichment (6-mer frequency, TF over GST control). The binding signal [10] was 1.16 fold enrichment (6-mer frequency, TF over GST control), the binding signal [11] was 1.25 fold enrichment (6-mer frequency, TF over GST control) and the binding signal [12] was 1.84 fold enrichment (6-mer frequency, TF over GST control). The binding signal [13] was 1.24 fold enrichment (6-mer frequency, TF over GST control), the binding signal [14] was 1.25 fold enrichment (6-mer frequency, TF over GST control) and the binding signal [15] was 1.39 fold enrichment (6-mer frequency, TF over GST control). The binding signal [16] was 1.31 fold enrichment (6-mer frequency, TF over GST control), the binding signal [17] was 1.29 fold enrichment (6-mer frequency, TF over GST control) and the binding signal [18] was 2.33 fold enrichment (6-mer frequency, TF over GST control). The binding signal [19] was 1.31 fold enrichment (6-mer frequency, TF over GST control).
